Experimental data as given in PubChem BioAssay (Tox21).
Inconclusive results are not listed. The source made the active and inactive calls. Unless noted, calls follow the shape of the dose curve; as a rule, active = well fitted curve in the direction sought with a large enough effect in the repeat runs; inconclusive = weak or mixed curves; inactive = no such curve, though single readings can be large; an effect the other way counts as inactive or inconclusive.

How the values were obtained:
[1] = qHTS assay for small molecule agonists of the p53 signaling pathway (AID 651631; calls by dose curve; also: nearly all actives have a fitted effect of over 15% in size)
Procedure, shortened: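 p53RE-bla HCT-116 cells; compounds 16 h, 37 °C; LiveBLAzer B/G FRET substrate 2 h RT; fluorescence intensity read-out, qHTS format.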

[2] = qHTS assay for small molecule agonists of the p53 signaling pathway - cell viability (AID 651633; calls by dose curve;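 also: p53RE-bla HCT reporter cells with a stable beta-lactamase p53 reporter; series mostly up to about 83 µM; nearly all actives have a fitted effect of over 30% in size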)
Procedure, shortened: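 p53RE-bla cells, seeded at 4,000 per well and rested 5 h at 37 C/5% CO2, received compounds in DMSO for 16 h at 37 C. CellTiter-Glo was then added, and luminescence was read after 30 min at room temperature to gauge cytotoxicity.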

[3] = qHTS assay for small molecules that induce genotoxicity in human embryonic kidney cells expressing luciferase-tagged ATAD5 - cell viability (AID 651634; calls by dose curve; also: nearly all actives have a fitted effect of over 25% in size)
Procedure, shortened: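 Live-cell protease activity (CellTiter-Fluor, fluorescence) indicates viability. HEK293T cells with luciferase-tagged ATAD5; 15.5 hr compound treatment at 37C.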

[4] = qHTS assay to test for compound auto fluorescence at 590 nm (red) in HepG2 cells (AID 720674)
Procedure, shortened: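 Rose Bengal sodium served as the red fluorophore standard. HepG2 monolayers (overnight attachment, MEM with 10% FBS) were exposed to test compounds for 1 hr at 37 C and read at Ex 540/Em 590 nm.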

[5] = qHTS assay to test for compound auto fluorescence at 535 nm (green) in HepG2 cells (AID 720675)
[6] = qHTS assay to test for compound auto fluorescence at 460 nm (blue) in HEK293 cells (AID 720678)
Procedure, shortened: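 After cell attachment (4-5 hr, 37C), compounds were pinned onto HEK293 monolayers in 10% dialyzed FBS medium. The blue channel (405/460 nm) was read following overnight culture. Equivalency was calculated against triamterene.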

[7] = qHTS assay to test for compound auto fluorescence at 590 nm (red) in HEK293 cells (AID 720679)
Procedure, shortened: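 Plates of HEK293 cells (10% dialyzed FBS) are treated with 23 nL compound or DMSO vehicle after a 4-5 hr attachment period, incubated overnight at 37C, and read for red fluorescence at 540/590nm.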

[8] = qHTS assay to test for compound auto fluorescence at 535 nm (green) in HEK293 cells (AID 720680)
[9] = qHTS assay to test for compound auto fluorescence at 535 nm (green) in HEK293 cell free culture (AID 720682)
Procedure, shortened: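 Cell-free medium (DMEM, 10% FBS) receives compound or DMSO by pintool. Plate read directly at Ex 485/Em 535 nm. Signal converted to fluorescein equivalency.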

[10] = qHTS assay to test for compound auto fluorescence at 590 nm (red) in HEK293 cell free culture (AID 720683)
Procedure, shortened: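 Tox21 10K library compounds were pinned into cell-free DMEM with 10% FBS and fluorescence was read at excitation 540 nm. Activity is expressed as Rose Bengal sodium equivalency.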

[11] = qHTS assay to test for compound auto fluorescence at 590 nm (red) in HepG2 cell free culture (AID 720684)
Procedure, shortened: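 Red fluorescence (540 nm excitation, 590 nm emission) was measured after compound transfer into cell-free MEM supplemented with 10% FBS. Values are equivalencies against Rose Bengal sodium.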

[12] = qHTS assay to test for compound auto fluorescence at 460 nm (blue) in HepG2 cell free culture (AID 720685)
Procedure, shortened: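 Compound (23 nL) or DMSO pinned into cell-free MEM with 10% FBS; blue fluorescence read at 405/460 nm excitation/emission, expressed as auto-fluorescence equivalency to triamterene.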

[13] = qHTS assay to test for compound auto fluorescence at 535 nm (green) in HepG2 cell free culture (AID 720686)
[14] = qHTS assay to test for compound auto fluorescence at 460 nm (blue) in HepG2 cells (AID 720687)
Procedure, shortened: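 Cells (2,000/well in MEM with 10% FBS) attached overnight at 37 C, then were exposed to compound or DMSO for 1 hr at 37 C, 5% CO2. Fluorescence read at Ex/Em 405/460 nm, expressed as triamterene-equivalent signal.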

[15] = molecular target: Glucocorticoid receptor (Homo sapiens) (UniProt P04150); assay: qHTS assay to identify small molecule agonists of the glucocorticoid receptor (GR) signaling pathway (AID 720691; active = well fitted activation curve with a large enough effect in the signal ratio in the repeat runs, not every such curve was filed as active; the % refers to the signal ratio)
Procedure, shortened: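 Beta-lactamase reporter activity, read as fluorescence intensity, was measured in GR-bla HeLa cells exposed to compounds for 18 h at 37 C and then loaded with LiveBLAzer B/G FRET substrate for 2 h at room temperature.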

[16] = molecular target: Glucocorticoid receptor (Homo sapiens) (UniProt P04150); assay: qHTS assay to identify small molecule antagonists of the glucocorticoid receptor (GR) signaling pathway (AID 720692; active = well fitted inhibition curve with a large enough effect in the signal ratio in the repeat runs, not every such curve was filed as active; the % refers to the signal ratio)
Procedure, shortened: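 Fluorescence from cleaved LiveBLAzer B/G FRET substrate reports GRE-driven beta-lactamase in HeLa cells; compounds are tested against 5 nM dexamethasone (final) over 18 h at 37 C, substrate incubation 2 h at room temperature.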

[17] = qHTS assay for small molecule disruptors of the mitochondrial membrane potential - cell viability (AID 720634; calls by dose curve;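 also: human HepG2 liver cancer cells; series mostly up to about 83 µM; nearly all actives have a fitted effect of over 20% in size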)
Procedure, shortened: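 Human hepatoma HepG2 cells were treated for 1 hr with test chemicals, then given m-MPI dye and CellTiter-Glo. Cell viability reflects luminescence proportional to cellular ATP.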

[18] = qHTS assay for small molecule disruptors of the mitochondrial membrane potential (AID 720635)
Procedure, shortened: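 HepG2 cells (2,000/well) attached overnight at 37C, then took compound for 1 hr at 37C, 5% CO2. Mito-MPS dye was added for 30 min; fluorescence was read at 490/535 nm (monomers) and 540/590 nm (aggregates).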

[19] = qHTS assay for small molecules that induce genotoxicity in human embryonic kidney cells expressing luciferase-tagged ATAD5 (AID 651632); also: nearly all actives have a fitted effect of over 15% in size
Procedure, shortened: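 Genotoxicity read-out via ATAD5-luciferase: HEK293T cells, 16 hr compound incubation at 37C, Amplite detection.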

[20] = qHTS assay to test for compound auto fluorescence at 460 nm (blue) in HEK293 cell free culture (AID 720681)
Procedure, shortened: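 Test compounds were pinned into cell-free culture medium (DMEM with 10% FBS) and fluorescence was read directly at Ex/Em 405/460 nm. Signals were expressed as fluorescence equivalents of triamterene, with DMSO vehicle as control.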
% is scaled to controls: 0 for no effect and ±100 for the full control effect.

Chain of Glucocorticoid receptor (Homo sapiens) (P04150 whole entry, looked up): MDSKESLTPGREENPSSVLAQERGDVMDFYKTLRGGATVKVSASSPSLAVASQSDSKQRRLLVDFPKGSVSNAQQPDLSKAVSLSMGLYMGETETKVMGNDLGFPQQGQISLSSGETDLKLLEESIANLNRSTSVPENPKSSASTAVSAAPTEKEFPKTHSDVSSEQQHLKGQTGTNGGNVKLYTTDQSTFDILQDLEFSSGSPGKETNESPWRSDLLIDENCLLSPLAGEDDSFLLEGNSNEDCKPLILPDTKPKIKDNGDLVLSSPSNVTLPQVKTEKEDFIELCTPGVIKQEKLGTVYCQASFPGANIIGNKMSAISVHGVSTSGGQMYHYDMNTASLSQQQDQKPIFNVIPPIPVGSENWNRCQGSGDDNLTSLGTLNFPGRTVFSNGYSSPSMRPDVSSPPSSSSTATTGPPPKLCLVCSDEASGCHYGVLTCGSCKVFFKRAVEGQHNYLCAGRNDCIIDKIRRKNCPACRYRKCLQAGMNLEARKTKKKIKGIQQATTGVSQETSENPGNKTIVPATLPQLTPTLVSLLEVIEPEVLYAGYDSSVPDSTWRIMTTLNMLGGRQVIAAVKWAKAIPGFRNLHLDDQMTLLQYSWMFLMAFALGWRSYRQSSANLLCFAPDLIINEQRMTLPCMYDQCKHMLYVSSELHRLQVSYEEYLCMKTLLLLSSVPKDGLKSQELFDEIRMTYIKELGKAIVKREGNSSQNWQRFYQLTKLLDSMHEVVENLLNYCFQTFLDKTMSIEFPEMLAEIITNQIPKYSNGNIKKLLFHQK

CC(C)(C)NCC(O)COc1cccc2c1CCC(=O)N2 (centres undefined)
inactive: Potency [1] | outcome [2] | outcome [3] | fluorescence, relative to Rose Bengal [4] -0.0368% [at 18.6 µM] | fluorescence, % of fluorescein control [5] -0.225% [at 18.6 µM] | fluorescence, % of triamterene [6] 0.0079% [at 18.6 µM] | fluorescence, % of fluorescent control [7] 0.0747% [at 18.6 µM] | fluorescence, % of fluorescein [8] 0.0295% [at 18.6 µM] | activity change [9] -0.0136% [at 18.6 µM] | fluorescence, % of fluorescent control [10] -0.0457% [at 18.6 µM] | fluorescence, % of Rose Bengal [11] -0.307% [at 18.6 µM] | fluorescence, % of fluorescent control [12] -0.0069% [at 18.6 µM] | fluorescence, % of fluorescein control [13] -0.0625% [at 18.6 µM] | fluorescence, % of fluorescent control [14] 0.113% [at 18.6 µM] | Potency [15] | outcome [16]

N=C(N)N
inactive: Potency [1] | outcome [3] | outcome [17] | Potency [18] | outcome [4] | outcome [5] | outcome [6] | outcome [7] | outcome [8] | outcome [9] | outcome [10] | outcome [11] | outcome [12] | outcome [13] | outcome [14] | Potency [15] | outcome [16]

CCOCCOCCOC(C)=O
inactive: Potency [1] | Potency [19] | outcome [3] | Potency [18] | outcome [4] | outcome [5] | outcome [6] | outcome [7] | outcome [8] | outcome [20] | outcome [9] | outcome [10] | outcome [11] | outcome [12] | outcome [13] | outcome [14] | Potency [15] | outcome [16]

CC[N+](C)(CC)CC
inactive: Potency [1] | outcome [2] | outcome [3] | outcome [17] | outcome [4] | outcome [5] | outcome [6] | outcome [7] | outcome [8] | outcome [20] | outcome [9] | outcome [10] | outcome [11] | outcome [12] | outcome [13] | outcome [14] | Potency [15] | outcome [16]

C=CCn1cc[n+](C)c1
inactive: Potency [1] | Potency [19] | outcome [3] | outcome [17] | Potency [18] | outcome [4] | outcome [5] | outcome [6] | outcome [7] | outcome [8] | outcome [9] | outcome [10] | outcome [11] | outcome [12] | outcome [13] | outcome [14] | Potency [15] | outcome [16]

CCCC(=O)OC
inactive: Potency [1] | Potency [19] | outcome [3] | outcome [17] | Potency [18] | outcome [4] | outcome [5] | outcome [6] | outcome [8] | outcome [20] | outcome [9] | outcome [10] | outcome [11] | outcome [12] | outcome [13] | outcome [14]

COc1cc(C(=O)NC2CCCNC2)cc(OC)c1OC (centres undefined)
inactive: Potency [1] | Potency [19] | outcome [3] | outcome [17] | Potency [18] | outcome [4] | outcome [5] | outcome [6] | outcome [8] | outcome [20] | outcome [9] | outcome [10] | outcome [11] | outcome [12] | outcome [13] | outcome [14] | Potency [15] | outcome [16]

CN(C)CCCN(C)C
inactive: activation [1] 3.19% [at 8.3 µM] | activity change, negative = cytotoxicity [2] 10.5% [at 8.08 µM] | activity, negative = cytotoxicity [3] 29.6% [at 8.08 µM] | activity change, negative = cytotoxicity [17] 7.6% [at 8.08 µM] | fluorescence, relative to Rose Bengal [4] -1.07% [at 3.72 µM] | fluorescence, % of fluorescein control [5] -0.223% [at 3.72 µM] | fluorescence, % of triamterene [6] -0.32% [at 3.72 µM] | fluorescence, % of fluorescent control [7] -0.954% [at 3.72 µM] | fluorescence, % of fluorescein [8] -0.137% [at 3.72 µM] | activity change [9] -0.2% [at 3.72 µM] | fluorescence, % of fluorescent control [10] -0.816% [at 3.72 µM] | fluorescence, % of Rose Bengal [11] -0.0354% [at 3.72 µM] | fluorescence, % of fluorescent control [12] -0.358% [at 3.72 µM] | fluorescence, % of fluorescein control [13] -0.197% [at 3.72 µM] | fluorescence, % of fluorescent control [14] -0.76% [at 3.72 µM] | activation [15] -0.0659% [at 6.9 µM] | activity change, negative = inhibition [16] 10.4% [at 7.04 µM]

Cc1cc(C)c(N)c(Cl)c1
inactive: Potency [1] | outcome [2] | outcome [3] | outcome [17] | outcome [4] | outcome [5] | outcome [6] | outcome [8] | outcome [9] | outcome [10] | outcome [11] | outcome [12] | outcome [13] | outcome [14] | Potency [15] | outcome [16]
